Only some compounds are listed: those with a hit (about 10% of all), similar ones and a draw of the others.
GPT2 inh: Primary qHTS assay for inhibitors of Glutamate pyruvate transaminase 2 (GPT2); Alanine aminotransferase 2 (Homo sapiens), Q8TD30; Recombinant GPT2, coupled pyruvate oxidase/HRP Amplex Red fluorescence; Potency, µM (highest dose often 57.7 µM), inactives show at the top dose activity change, negative = inhibition, actives largely listed as inhibitors; 100,000 compounds, 0.25% hits; further: nearly all actives have a fitted effect of over 60% in size
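Fluorescence read-out: pyruvate from GPT2 turnover coupled to pyruvate oxidase, HRP and Amplex Red (0.2mM ThPP, 0.2U/mL PO and HRP, 50uM Amplex final). Substrates 250uM a-KG, 2mM L-alanine; enzyme 10ng/uL; 30 min RT.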
NIH3T3 tox: Cytotoxic Profiling in NIH 3T3 Cell Line of Diverse Libraries Using Quantitative High-Throughput Screening; NIH 3T3 viability, CellTiter-Glo ATP luminescence, 48-72 h; Potency, µM (series often up to 96.7 µM), without a hit: at the top dose activity change, negative = cytotoxicity, most hits filed as inhibitors; 94,000 compounds, 4.3% hits; further: nearly all actives have a fitted effect of over 55% in size
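Luminescent ATP readout (CellTiter-Glo, 10 min RT) after 48 or 72 hr compound exposure of NIH 3T3 cells seeded at 400 cells/well in 1536-well format; quantitative HTS.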
HEK293 tox: Cytotoxic Profiling in HEK 293 Cell Line of Diverse Libraries Using Quantitative High-Throughput Screening. Potency, µM (top dose mostly 115 µM), for inactives: at the top dose activity change, negative = cytotoxicity, most hits filed as inhibitors. HEK 293 viability, ATP luminescence (CellTiter-Glo), 48-72 h. 94,000 compounds, 6.6% hits; further: nearly all actives have a fitted effect of over 60% in size
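HEK 293 cells seeded at 250 cells/well were exposed to compound for 48 or 72 hr at 37 degree Celsius. Viability taken as ATP content by CellTiter-Glo luminescence.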
hNpr1 antagonist: Natriuretic polypeptide receptor (hNpr1) antagonism - Primary qHTS; Potency, µM (series often up to 46.3 µM), without a hit: at the top dose activity change, negative = inhibition, most hits filed as inhibitors; Atrial natriuretic peptide receptor 1 (Homo sapiens), P16066; 76,000 compounds, 1.6% hits; HEK293 hNpr1 GloSensor cGMP, ANP-stimulated luminescence; calls by dose curve; further: nearly all actives have a fitted effect of over 60% in size
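Compound pre-incubated 30 min at room temperature on GloSensor-loaded HEK293 cells stably carrying hNpr1 and the pGS-40F cGMP biosensor. Stimulation uses hNppA at 0.1 nM final; luminescence is taken at baseline and 20 min post-agonist.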
Luciferase inh: Firefly luciferase inhibition profiling of diverse chemical library using quantitative high-throughput screening | Luciferin 4-monooxygenase (Photinus pyralis), P08659 | purified P. pyralis luciferase, luminescence, biochemical | Potency, µM (series often up to 115 µM), usual class: inhibitors | 76,000 compounds, 2.5% hits | AID 1347043, 2019; further: nearly all actives have a fitted effect of over 65% in size
Target sequence (P08659 whole entry, looked up): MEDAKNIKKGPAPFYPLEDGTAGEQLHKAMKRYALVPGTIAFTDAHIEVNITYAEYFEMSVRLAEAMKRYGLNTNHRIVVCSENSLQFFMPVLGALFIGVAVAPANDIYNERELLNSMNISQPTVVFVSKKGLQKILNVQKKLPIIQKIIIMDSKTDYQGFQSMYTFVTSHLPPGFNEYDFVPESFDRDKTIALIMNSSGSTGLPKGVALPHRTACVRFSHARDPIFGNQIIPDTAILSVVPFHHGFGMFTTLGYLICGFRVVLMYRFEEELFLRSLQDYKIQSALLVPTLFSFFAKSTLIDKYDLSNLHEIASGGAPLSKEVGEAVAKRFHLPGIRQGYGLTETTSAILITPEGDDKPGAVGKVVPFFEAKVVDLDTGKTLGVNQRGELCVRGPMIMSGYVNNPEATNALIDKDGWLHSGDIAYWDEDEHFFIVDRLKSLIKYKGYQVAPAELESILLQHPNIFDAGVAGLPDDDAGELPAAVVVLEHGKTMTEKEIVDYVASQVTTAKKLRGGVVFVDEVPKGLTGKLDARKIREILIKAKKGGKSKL
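FLuc 10nM, D-luciferin 10uM, ATP 10uM, Mg acetate 10mM, Tris acetate pH 7.5, Tween/BSA; cpd qHTS; enzyme added last; CCD luminescence.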
Active calls of the source: *; i = inactive; u = inconclusive; x = not tested or not shown; ! = not confirmed by another sample; [ ] = another dose, or the depositor's remark. Unless noted, the call rests on the fitted dose curve; in most records, active means well fitted curve in the direction sought with a large enough effect; inconclusive means small, poorly fitted or top-dose-only effect, or another doubt; inactive means no such curve, though single readings can be large; an effect the other way counts as inactive or inconclusive. On the % scale 0 is the no-effect control and ±100 the full control effect; potency means the concentration at half of the fitted maximal effect.

SMILES	GPT2 inh	NIH3T3 tox	HEK293 tox	hNpr1 antagonist	Luciferase inh
CC(C)NC(=O)c1coc(COc2ccc3c(c2)C(c2cccc(F)c2)N(C(=O)C2CC2)CC3)n1 (stereo not given)	i	22µM*	u	-13%	i
COc1cc(OC)cc(-c2nn(-c3ccc(C)cc3C)c(OC(C)=O)c2-c2ccc(NC(C)=O)cc2)c1	13µM*	u	u	-18%	i
CCCCCC(=O)N1CC(=O)N(Cc2ccc(C)cc2)CC(O)C1 (stereo not given)	x	u	-4%	x	x
COc1cccc(CN2CCc3c(cc(C(=O)Nc4cc(C)ccc4C)n3C)C2)c1	-8%	u	u	-22%	32µM*
CCN1C(=O)C2CC3(CCN(Cc4cccc(OC(F)(F)F)c4)CC3)CN2C1=O (stereo not given)	1%	u	40µM*	-21%	i
CC1=C[C@@H](CO)[C@H](C(C)C)C[C@H]1Cc1nnc(-c2ccncc2)o1	i	-25%[174 µM]	100µM*	-15%[70.6 µM]	i
Cc1ccc(C2Cn3nnc(C(=O)N4CCC(C(=O)Nc5ccc(F)c(F)c5)CC4)c3CO2)cc1 (stereo not given)	-1%	-15%	u	0%	40µM*
COc1ccc(-c2nnc3n2CCN(C(=O)Nc2ccccc2)C3)cc1	-3%	-24%	-3%	2%	i
O=C(CC(c1cccc([N+](=O)[O-])c1)c1c[nH]c2ccccc12)NCCc1ccccc1 (stereo not given)	i	25µM*	32µM*	u	i
O=C(c1ccccc1F)N1CC(Oc2ccc(-c3nc(-c4ccccc4)no3)cc2)C1	-12%	45µM*	28µM*	7.1µM*	u
Cc1csc(NC(=O)c2nc3c(o2)CCN(Cc2ccc(C#N)cc2)CC3)n1	4%[88.5 µM]	u	u	u	22µM*
CSc1ccc(NC(=O)C2CCN(C(=O)c3nnn4c3COC(c3ccc(C)cc3)C4)CC2)cc1 (stereo not given)	i	-13%	-7%	1%	u
CC1=C(C(=O)Nc2ccccc2)C(c2cc(C)ccc2C)N2C(CC(=O)NC(C)C)=CSC2=N1 (stereo not given)	3%	u	40µM*	-26%	i
COc1cccc(CNC(=O)C2CCN(c3nccc(Nc4ccccc4Cl)n3)CC2)c1	i	u	u	x	x
CC(C)CNC(=O)C(C)(C)Oc1nn(C(C)C)c2ccc(CN3CCOCC3)cc12	i	u	u	-3%[70.6 µM]	i
Cc1cccc(CN2CCCC3(CCN(c4nc5ccccc5o4)C3)C2=O)c1 (stereo not given)	u	u	u	0%	u
Cn1cc(-c2ccc3c(n2)CN(Cc2ccc(F)cc2)C(=O)CO3)cn1	-4%[88.5 µM]	u	u	-16%[70.6 µM]	i
Cc1oc2c(c1C(=O)NCCN1CCOCC1)CN(Cc1cccc(F)c1)CC2	i	-6%	-3%	0%	i
Cc1c(O)cccc1C(=O)N1CCCN(Cc2ccc(F)cc2)C(C(C)C)C1 (stereo not given)	-18%	u	45µM*	-3%	i
CC(=O)N(C1CC1)C1CCOC2(CCN(C(=O)CCCc3ccccc3)CC2)C1 (stereo not given)	i	-21%	u	2%	28µM*
Cc1ccc(-n2cccc2CC(=O)NCc2ccccc2)cc1	i	-30%	u	2%	i
CC(=O)Nc1cccc(OCc2nnc(C(=O)N3CCC[C@@H]3c3ccc(Br)cc3)n2Cc2ccccc2)c1	0%	22µM*	32µM*	-30%	i
O=C(NCc1ccccc1Cl)c1nc2sccn2c1-c1ccc(F)cc1	i	-31%	-9%	x	x
COCc1ccc2c(c1)c(OC(C)(C)C(=O)Nc1ccccn1)nn2CCC(C)C	1%[88.5 µM]	45µM*	89µM*	-21%[70.6 µM]	i
COc1cc(CNC(=O)c2cc(-c3cccc(N(C)C)c3)cc3ncn(C)c23)ccn1	i	u	71µM*	4%[70.6 µM]	u
SMILES	GPT2 inh	NIH3T3 tox	HEK293 tox	hNpr1 antagonist	Luciferase inh
O=C(CCc1cccnc1)N1CCCC(CCc2cccc(F)c2)C1 (stereo not given)	5%	u	u	-21%	u
O=C(NC1CCCN(c2cc(-c3ccccc3)[nH]n2)C1)c1ccc(F)cc1Cl (stereo not given)	u	u	u	-19%	u
O=C(NCCCCN1CCOCC1)c1cc2ccccc2o1	i	x	x	x	x
O=C(c1cccc(Cl)c1)N1CCN(c2cc(-c3ccc(Cl)cc3)[nH]n2)CC1	0%	35µM*	45µM*	u	i
CCNC(=O)Nc1ccc2c(c1)CN(Cc1ccc(Cl)cc1)C(=O)C(C)O2 (stereo not given)	i	u	u	-25%	i
COC1CN(c2ccc(C)cc2)C12CCN(C(=O)c1ccnn1C)CC2 (stereo not given)	-1%	-3%	-7%	-9%	i
O=C(NCc1cccc(C(F)(F)F)c1)c1nc2sccn2c1-c1cccc(C(F)(F)F)c1	i	u	35µM*	x	x
COC(=O)c1ccc(NC(=O)Cn2c(-c3cnccn3)nc(C)c(C)c2=O)cc1	3%	-30%	-23%	-18%	i
COc1cccc(C(O)c2nc(C(=O)NCc3ccco3)c(C)o2)c1 (stereo not given)	-4%[88.5 µM]	u	-41%[172 µM]	-5%[70.6 µM]	i
COCCC(=O)N1CCC2(CC1)N(Cc1cccc(F)c1)C(=O)CS2=O (stereo not given)	-1%	-8%	0%	x	x
COc1ccc(-c2cc(C(=O)NCc3c(C)cc(C)[nH]c3=O)c3c(c2)N(C(C)C)CCO3)cc1OC	i	25µM*	u	5%	i
COc1ccc(CNc2ncnc3c2CN(C2CCNCC2)C(=O)CN3C)cc1OC	-7%	i	i	x	x
CCc1ccc(CNC(=O)C2CCN(C(=O)c3nnn4c3COC(c3ccc(C)cc3)C4)CC2)cc1 (stereo not given)	i	-12%	-16%	-13%	40µM*
C1=C(c2nc(-c3cccc4[nH]ncc34)cc3c2ccn3Cc2cccnc2)CCOC1	u	u	89µM*	-20%[70.6 µM]	i
COc1ccc(-c2ccc3ncc(Nc4ccccc4)n3n2)cc1OC	u	20µM*	35µM*	1%[70.6 µM]	i
O=C(NCc1cccc(C(F)(F)F)c1)c1nc2sccn2c1-c1ccc(F)cc1	-12%[88.5 µM]	u	u	x	x

Assay outcomes deposited in PubChem by National Center for Advancing Translational Sciences (NCATS).
